Data taken from PubChem BioAssay (NCI).
“And” between values parts separate entries of the source, which are not always exact repeats. Equal entries are not always repeated. The panel holds about 83,000 compounds, 20% with a hit somewhere; the sample as a whole holds those more often.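 Each cell line was grown in a 96-well plate and treated with one concentration of compound for 48 hours. Values below 10 were considered active.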 The source made the active and inactive calls.

test system: KM12 colon; assay: NCI-60 one-dose screen, 48 h (100 = growth as untreated, 0 = no growth, -100 = all killed); conditions: 10 µM
Description: Growth inhibition of the KM12 human tumor cell line is measured as a screen for anti-cancer activity. Cells are grown in 96 well plates and exposed to the test compound for 48 hours. Compounds are tested at a single concentration, which is 10^-5 M for most compounds. The reported endpoint is percent growth (GI% or GIPRCNT), where numbers from 0 - 100% represent growth inhibition, and numbers from -100% - 0 represent cell death. For example, a value of 40 represents 60% growth inhibition. A value of 0 means no net growth occurred over the course of the experiment. A value of -40 indicates 40% of cells at the beginning of the experiment died by the end of the experiment. A value of -100 means all cells are dead at the end of the experiment.
NCI-60 Human Tumor Cell Lines Screen was performed using the standard one-dose NCI protocol, which is described in more detail at https://dtp.cancer.gov/discovery_development/nci-60/default.htm.
Compounds with GIPRCNT values below 10 were considered active. Activity score was based on GIPRCNT using the following formula: […]
Score is 0 for GIPRCNT values of 100 or above, 50 for GIPRCNT values of 0, and 100 for GIPRCNT values of -100.

| Structure (SMILES) | growth |
| --- | --- |
| CS/C(=C\c1ccc(C(=O)c2ccc(C)cc2)n1C)S(C)=O (stereo not given) | 94.3% (inactive) |
| O=c1ccn2c(n1)OC1CC2OC1COC(c1ccccc1)(c1ccccc1)c1ccccc1 (stereo not given) | 117% (inactive) |

same assay, conditions: 10 µM unless noted

| Structure (SMILES) | growth |
| --- | --- |
| O=C(c1ccc(Cl)cc1)C1C(c2ccccc2)C1[N+](=O)[O-] (stereo not given) | 97.9% (inactive) |
| Cc1ccc2cccc([N+](=O)[O-])c2n1 | 111% (inactive) and 107% (inactive) |
| O=C(O)c1cc(=O)[nH]c(=O)[nH]1 | 106% (inactive) and 99.6% (inactive) |
| CC1CCC(=O)N1c1ccc(N)cc1 (stereo not given) | 102% (inactive) |
| COCCNC(C)=O | 103% (inactive) |
| CCOP(C)(=O)/C(Cc1ccc(OC)c(OC)c1)=N\O (stereo not given) | 101% (inactive) |
| CCOc1ccc(/C=C\C(=O)O)cc1 | 106% (inactive) |
| O=C1C=CC[C@H](/C=C/c2ccccc2)O1 | 43.1% (inactive) and 35.6% (inactive) |
| O=[N+]([O-])c1ccc(NC(c2ccccc2)c2ccc3cccnc3c2O)cc1 (stereo not given) | 28% (inactive) |
| C/C(=C\c1ccccc1)C(O)C(=O)c1nc2ccc([N+](=O)[O-])cc2[nH]c1=O (stereo not given) | 90.3% (inactive) |
| CCOC(=O)c1ccncc1 | 105% (inactive) |
| OCc1ccccc1F | 107% (inactive) |
| CC(C)=NOC(C)C(=O)O (stereo not given) | 114% (inactive) |
| Cc1cnc(N)s1 | 103% (inactive) |
| CC(=O)Nc1ccc(OC(C)=O)cc1 | 2.42% (active) and 112% (inactive) |
| CCOC(=O)C(N)Cc1cc(I)c(O)c(I)c1 (stereo not given) | 107% (inactive) |
| NC1=NC(c2ccccc2)N=C(Nc2ccccc2)N1 (stereo not given) | 26.1% (inactive) and 51.7% (inactive) |
| O=c1[nH]c(=O)n(C2OC(CO)C(O)C2O)cc1I (stereo not given) | 109% (inactive) and 100% (inactive) |

| Structure (SMILES) | growth |
| --- | --- |
| CCNCc1ccccc1 | 99.8% (inactive) |
| O=C(NC(CSSCC(NC(=O)OCc1ccccc1)C(=O)O)C(=O)O)OCc1ccccc1 (stereo not given) | 95.4% (inactive) and 106% (inactive) |
| COc1cc([C@@H]2c3cc4c(cc3[C@H](O)[C@H]3COC(=O)[C@@H]23)OCO4)cc(OC)c1OC | 28.4% (inactive) and -3.9% (active) |
| CC(=O)c1cc2ccccc2o1 | 109% (inactive) |
| O=C(O)C(Cc1ccc(OS(=O)(=O)Cc2ccccc2)cc1)NS(=O)(=O)Cc1ccccc1 (stereo not given) | 101% (inactive) and 106% (inactive) |
| Cc1ccc(S(=O)(=O)n2ccnc2)cc1 | 95.8% (inactive) |
| C(=N\OCCc1ccccc1)/c1ccccn1 | 113% (inactive) and 107% (inactive) |
| COc1ccc2nccc(Cl)c2c1 | 92.8% (inactive) |
| O=C(c1ccncc1)c1c(Cc2ccccc2)ccc2ccccc12 | 102% (inactive) |
| Clc1ccc2c(c1)N(C1CCCN(Cc3ccccc3)C1)c1ccccc1S2 (stereo not given) | 33.7% (inactive) |
| Nc1nc(-c2ccccn2)cc(-c2cc(-c3ccccn3)nc(N)n2)n1 | 107% (inactive) |
| CN(C=O)c1ccccc1 | 110% (inactive) |
| Cc1c(Cl)cc(Cl)c(N)c1Cl | 114% (inactive) |
| CC(=O)/C(N=Nc1ccc(S(=O)(=O)c2ccc(N=N/C(C(C)=O)=C(/C)O)cc2)cc1)=C(\C)O | 94.8% (inactive) |
| CC(C)(C)C1=CC(=O)C(C(C)(C)C)=CC1=O | 110% (inactive) |
| CCCCC/C(C)=N\NC(N)=S | 93.5% (inactive) |
| c1ccc2c[n+](Cc3ccc4ccccc4n3)ccc2c1 | 76.1% (inactive) |
| O=C(N=C1C(=O)C2(CCCCC2)C2(N=C(c3ccccc3)OC2=O)C12CCCCC2)c1ccccc1 (stereo not given) | 55.6% (inactive) |

same assay, conditions: 100 µM

| Structure (SMILES) | growth |
| --- | --- |
| CS/C(=C\c1ccc(C(=O)c2ccc(C)cc2)n1C)S(C)=O (stereo not given) | 72.8% (inactive) |
| O=c1ccn2c(n1)OC1CC2OC1COC(c1ccccc1)(c1ccccc1)c1ccccc1 (stereo not given) | 96.3% (inactive) |
